For 59 molecules, survival results are on record in PubChem BioAssay AID463173 (ICCB-Longwood Screening Facility, Harvard Medical School, 2010).

Structures are written as SMILES. About 4,300 (8.3%) of roughly 52,000 compounds were called active. Rule as the data show it: active = survival mostly below about 52% (no sharp cut-off); inactive = mostly above about 56%. Shown is part of a subset that was picked to be rich in actives.

For the assay, the system named is DeltatarO mutant. Put plainly: S. aureus survival, RN4220 and DeltatarO strains – OD600, teichoic acid synthesis inhibitors, primary screen (AID 463173). As to conditions: S. aureus RN4220 wild type/DeltatarO growth, OD600, 18 h, active compounds read low, screened at 18.75 µg/mL (by protocol).
Take `O=S(=O)(c1ccccc1)c1nc(-c2ccc(Cl)cc2Cl)oc1N1CCCCCC1`: the survival is 49% (inactive).
Consider `Cc1ccc2c(c1)N(C(=O)Nc1cccc3c1CCCC3)CC(C)O2` (centres undefined), for which the survival was 56% (inactive).
Under `CCOC(=O)c1ccc(Nc2nc3ccccc3nc2NS(=O)(=O)c2ccc(Cl)cc2)cc1` stands 37% (active).
Next, `Cc1ccc2c(CC(=O)N(Cc3ccc(N(C)C)cc3)Cc3ccco3)coc2c1C`: 45% (active); `O=C(Cc1ccccc1)Nc1sc2c(c1C(=O)Nc1ccccc1Cl)CCCCC2`: 47% (inactive); `CCCN(C(=O)c1cc2c(s1)-c1ccccc1OC2)c1ccc(C(C)C)cc1`: -3% (active).
Under `CCN(CC)c1ccc(C2C(C(=O)Nc3ccccc3C)=C(C)Nc3ncnn32)cc1` (centres undefined) stands 99% (inactive); under `O=C(NC1CCCC1)c1ccc2c(=O)n(Cc3ccccc3)c(SCc3cccc([N+](=O)[O-])c3)nc2c1`, 106% (inactive).
With `CCC(CC)c1nnc(NC(=O)CS(=O)(=O)Cc2ccccc2)s1`, the survival was 70% (inactive).
Next, `CCc1ccc(NC(=O)CSc2ccc(-c3sc(-c4ccccc4)nc3C)nn2)cc1`: 38% (inactive).
Turning to `COc1ccccc1CCNC(=O)C1CCN(c2nnc(C)c3c(C)n(-c4ccc(C)cc4)nc23)CC1`, the survival was 85% (inactive).
Under `O=S1(=O)C=C(Sc2nnnn2-c2ccccc2)c2ccccc21` stands 4% (active).
Next, `COc1ccccc1NC(=O)CSc1oc(-c2ccc(F)cc2)nc1S(=O)(=O)c1ccc(Br)cc1`: 49% (active).
Take `Cc1ccc(OCC(=O)Nc2c(Cl)ccc3nsnc23)cc1C`: the survival was 71% (inactive).
`CCOc1ccc(/C=C/C(=O)Nc2sc3c(c2C(=O)OC)C(C(=O)OC)CC3)cc1` (centres undefined): the survival was 56% (inactive).
Under `O=C(CNCCCN1CCOCC1)Nc1ccc(OC(F)(F)F)cc1` stands 99% (inactive); under `COc1ccc(CNC(=O)c2cc3cccc4c3n2CC(C)S4)c(OC)c1` (centres undefined), 122% (inactive).
As to `CCNC1CC(=O)N(c2ccc(C(=O)OCC)cc2)C1=O` (centres undefined), the survival was 112% (inactive).
Next, `Cc1nnc(Nc2ccc(C(=O)O)cc2)[nH]c1=O`: 108% (inactive).
On to `COc1ccc(NC(=O)c2ccco2)cc1NC(=O)c1ccc(C)c(C)c1`, for which the survival was 49% (active).
Under `CC(C)CN(CCCNC(=O)c1cc(-c2ccc(Br)s2)nc2ccccc12)CC(C)C` stands 91% (inactive).
Next, `C=Cc1ccc(Cn2nc(-c3ccc(C)c(S(=O)(=O)N(CC)CC)c3)ccc2=O)cc1`: 53% (inactive); `COc1cc2[nH]c(=O)n(CCCCCC(=O)N3CCN(c4cccc(C(F)(F)F)c4)CC3)c(=O)c2cc1OC`: 83% (inactive).
Under `O=C(Nc1cc(F)ccc1F)c1ccc(CN2CC(=O)N3CCCCC3C2=O)cc1` (centres undefined) stands 92% (inactive); under `CCOc1ccc2nc(NCCNC(=O)NCc3ccccc3)c(C#N)cc2c1`, 98% (inactive); under `Cc1cccc(-n2cnc3cc(C(=O)NCc4ccccc4Cl)ccc32)c1`, 72% (inactive).
Turning to `c1ccc(Cn2ncc3c(N4CCCCC4)ncnc32)cc1`, the survival is 77% (inactive).
Next, `Cc1ccc(CN(C(=O)COc2cccc([N+](=O)[O-])c2)c2ccccn2)cc1`: 39% (active); `COc1ccc(OC)c(NC(=O)COCc2cc(-c3ccco3)on2)c1`: 49% (inactive).
Next, `Cc1ccc(OCC(=O)Nc2ccc3c(c2)sc(=O)n3C)cc1`: 110% (inactive).
Take `CC(=O)c1cc2c(cc1N/C(=N/S(=O)(=O)c1ccc(Br)cc1)c1ccccc1)OCO2`: the survival is 69% (inactive).
Under `COc1ccc(Nc2cc(C)c3cc(NC(=O)COc4cccc(C)c4)ccc3n2)cc1` stands 102% (inactive).
As for `Cc1cc(=O)n(Cc2c(F)cccc2Cl)c2c1c(C)nn2C`, the survival is 81% (inactive).
With `CCCCn1c(CCCNC(=O)c2cccc(C)c2)nc2ccccc21`, the survival was 55% (inactive).
Next, `COC(=O)c1cccc2c1NC(c1cccnc1)C1CC=CC21` (centres undefined): 101% (inactive); `COC(=O)c1ccccc1NC(=O)c1ccc2nc(CCc3ccccc3)oc2c1`: 131% (inactive).
With `CCOC(=O)CC(NC(=O)c1cc2cc(OC)ccc2oc1=O)c1ccc(OC)cc1` (centres undefined), the survival is 74% (inactive).
Next, `CC1CCCCN1C(=O)CSc1nnc2c3ccccc3n(CC(=O)O)c2n1` (centres undefined): 97% (inactive); `COc1ccc(NC(=O)N(C(C)C)C2CCN(C(C)=O)CC2)c(OC)c1`: -2% (active); `COc1ccc(-c2cc3nc(N)cc(=O)n3[nH]2)cc1`: 148% (inactive).
Take `CCc1ccc2oc(-c3ccc(N)cc3)nc2c1`: the survival is 34% (active).
Next, `CCN(c1ccccc1)S(=O)(=O)c1c(C)nc2scc(C)n2c1=O`: 66% (inactive); `CCc1ccc(C(=O)CC2(O)C(=O)N(C(C)C)c3ccccc32)cc1` (centres undefined): 79% (inactive); `CSc1ncc(C(=O)Nc2ccccc2C(=O)c2ccccc2)c(C)n1`: 64% (inactive).
Next, `Cc1c(C(=O)OC2CCCC2)[nH]c2c1C(=O)CC(c1ccc(C(C)(C)C)cc1)C2` (centres undefined): 89% (inactive); `CCOc1ccc(-n2ccnc2SCC(=O)Nc2ccc3c(c2)OCO3)cc1`: 81% (inactive); `CCOC(=O)N1CCc2c(sc(NCc3ccc(N(C)C)cc3)c2C(=O)Nc2ccc(OC)cc2)C1`: 77% (inactive).
Under `O=C(CSc1nnc(-c2cccc(F)c2)o1)N1c2ccccc2Sc2ccccc21` stands 114% (inactive); under `O=S(=O)(/C=C/c1ccccc1)N1CCOCC1`, 67% (inactive); under `O=C(NCCc1ccccc1)c1cc(Sc2cccc(Cl)c2)nc2ccccc12`, 88% (inactive).
Consider `CN(Cc1ccco1)S(=O)(=O)c1nnc(NC(=O)c2ccccc2Cl)s1`, for which the survival was 76% (inactive).
On to `O=C(CCS(=O)(=O)c1nc(-c2ccc3c(c2)OCO3)cc(C(F)(F)F)n1)Nc1ccc(F)c(Cl)c1`, for which the survival is 23% (active).
Under `COc1cc(NC(=O)Cn2nc(C(F)(F)F)c3c2CCCC3)c(OC)cc1Cl` stands 78% (inactive); under `CNS(=O)(=O)c1ccc(NC(=O)c2cnn3c(C(F)F)cc(-c4ccccc4)nc23)cc1`, 66% (inactive); under `Cc1ccc(NC(=O)c2oc3ccc(S(=O)(=O)N4CCOCC4)cc3c2C)c(C)c1`, 125% (inactive).
Under `CN(Cc1ccccc1)C(=O)CSc1nc(-c2ccc(F)cc2)cc(C(F)(F)F)n1` stands 31% (active).
Under `O=C(NCCCN1CCCCC1)c1ccc2c(c1)sc1nc(-c3ccc(F)cc3)cn12` stands 53% (active); under `Cc1cccc(-c2nc(N3CCN(c4ccc(F)cc4)CC3)c3ccccc3n2)c1`, 54% (inactive).
As to `Cc1cc(C)c(NC(=O)CN2C(=O)C3(SCC(=O)N3c3ccc(F)cc3)c3ccccc32)c(C)c1` (centres undefined), the survival is 74% (inactive).
